Screen size: about 5,500 compounds; about 2,000 (36%) were called active. Roughly 18% stayed inconclusive and do not appear here. Cut-off read from the data, not from the text of the source: active = normalized growth mostly below about 0.91 (no sharp cut-off); inconclusive = no clear call, values can overlap the other calls; inactive = mostly above about 0.92. This is one part of the list.
Test: chemical genetic growth profiling, strain panel (AID 1159580);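 note: tested at 20 µM; growth read once vehicle control cultures reached saturation at 30 °C; 1 = growth at the plate median or of vehicle wells; lower values mean less growth of the strain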
Conditions: S. cerevisiae deletion strains, growth OD

Measured: normalized growth

COc1ccc(C(c2ccc(OC)cc2)C(Cl)(Cl)Cl)cc1
inactive: locus YAL013W, strain DEP1, stronger effect = lower value 1 | locus YAL021C, strain ccr4, stronger effect = lower value 0.989 | locus YAL026C, strain drs2, stronger effect = lower value 1.01 | locus YAL030W, strain snc1, stronger effect = lower value 1.02 | locus YBL061C, strain skt5, stronger effect = lower value 1.01 | locus YBR009C, strain hhf1, stronger effect = lower value 1.01 | locus YBR021W, strain FUR4, stronger effect = lower value 0.974 | locus YBR023C, strain chs3, stronger effect = lower value 0.998 | locus YBR171W, strain sec66, stronger effect = lower value 1 | locus YBR229C, strain ROT2, stronger effect = lower value 0.997 | locus YBR231C, strain swc5, stronger effect = lower value 1.01 | locus YBR279W, strain paf1, stronger effect = lower value 1.02 | locus YCL011C, strain gbp2, stronger effect = lower value 1.02 | locus YCL016C, strain dcc1, stronger effect = lower value 1.01 | locus YCL029C, strain bik1, stronger effect = lower value 0.981 | locus YCL061C, strain MRC1, stronger effect = lower value 1.01 | locus YCL069W, strain vba3, stronger effect = lower value 1.02 | locus YCR088W, strain abp1, stronger effect = lower value 1.01 | locus YDL005C, strain med2, stronger effect = lower value 1.01 | locus YDL035C, strain GPR1, stronger effect = lower value 0.999 | locus YDL040C, strain nat1, stronger effect = lower value 1.02 | locus YDL074C, strain BRE1, stronger effect = lower value 0.986 | locus YDL101C, strain DUN1, stronger effect = lower value 0.996 | locus YDL134C, strain PPH21, stronger effect = lower value 1 | locus YDL185W, strain tfp1, stronger effect = lower value 0.981 | locus YDL192W, strain arf1, stronger effect = lower value 0.992 | locus YDR001C, strain nth1, stronger effect = lower value 1.01 | locus YDR069C, strain doa4, stronger effect = lower value 0.992 | locus YDR101C, strain arx1, stronger effect = lower value 0.995 | locus YDR137W, strain rgp1, stronger effect = lower value 0.959 | locus YDR150W, strain NUM1, stronger effect = lower value 1 | locus YDR159W, strain sac3, stronger effect = lower value 0.972 | locus YDR162C, strain NBP2, stronger effect = lower value 1.01 | locus YDR195W, strain ref2 1.07 | locus YDR297W, strain sur2, stronger effect = lower value 1 | locus YDR318W, strain mcm21, stronger effect = lower value 0.996 | locus YDR334W, strain swr1, stronger effect = lower value 1.03 | locus YDR335W, strain msn5, stronger effect = lower value 1.01 | locus YDR388W, stronger effect = lower value 0.988 | locus YDR392W, strain spt3, stronger effect = lower value 0.957 | locus YDR502C, strain sam2, stronger effect = lower value 0.989 | locus YEL003W, strain gim4, stronger effect = lower value 0.994 | locus YEL037C, strain rad23, stronger effect = lower value 1.01 | locus YEL061C, strain CIN8 (second series), stronger effect = lower value 1.01 | locus YEL061C, strain CIN8, stronger effect = lower value 0.995 | locus YER015W, strain faa2, stronger effect = lower value 0.984 | locus YER016W, strain bim1, stronger effect = lower value 1.02 | locus YER110C, stronger effect = lower value 0.984 | locus YER111C, strain swi4, stronger effect = lower value 1.01 | locus YER155C, strain BEM2 (second series), stronger effect = lower value 1 | locus YER155C, strain BEM2, stronger effect = lower value 0.989 | locus YER167W, strain BCK2, stronger effect = lower value 0.996 | locus YFR010W, strain ubp6, stronger effect = lower value 1.01 | locus YGL078C, strain dbp3, stronger effect = lower value 0.991 | locus YGL086W, strain mad1, stronger effect = lower value 1.02 | locus YGL167C, strain pmr1, stronger effect = lower value 1.01 | locus YGL173C, strain kem1, stronger effect = lower value 1 | locus YGL227W, strain vid30, stronger effect = lower value 1.01 | locus YGL240W, strain doc1, stronger effect = lower value 1.02 | locus YGL248W, strain PDE1, stronger effect = lower value 0.987 | locus YGL253W, strain hxk2, stronger effect = lower value 0.997 | locus YGR078C, strain PAC10, stronger effect = lower value 1.01 | locus YGR135W, strain pre9, stronger effect = lower value 0.994 | locus YGR229C, strain SMI1, stronger effect = lower value 1 | locus YGR252W, strain gcn5, stronger effect = lower value 0.947 | locus YHR013C, strain ard1, stronger effect = lower value 0.949 | locus YHR027C, strain rpn1, stronger effect = lower value 1 | locus YHR030C, strain SLT2, stronger effect = lower value 1 | locus YHR079C, strain IRE1 (second series), stronger effect = lower value 0.979 | locus YHR094C, strain hxt1, stronger effect = lower value 0.994 | locus YHR129C, strain ARP1, stronger effect = lower value 1 | locus YHR142W, strain chs7, stronger effect = lower value 0.988 | locus YHR200W, strain rpn10, stronger effect = lower value 0.985 | locus YIL066C, strain RNR3, stronger effect = lower value 0.977 | locus YIL073C, strain SPO22, stronger effect = lower value 0.952 | locus YIL125W, strain kgd1, stronger effect = lower value 0.996 | locus YIR030C, strain dcg1, stronger effect = lower value 0.998 | locus YJL092W, strain hpr5, stronger effect = lower value 1.01 | locus YJL095W, strain BCK1 (second series), stronger effect = lower value 1.02 | locus YJL095W, strain BCK1, stronger effect = lower value 1.03 | locus YJL115W, strain asf1, stronger effect = lower value 1.01 | locus YJL134W, strain LCB3, stronger effect = lower value 0.989 | locus YJL154C, strain vps35, stronger effect = lower value 1.01 | locus YJL164C, strain tpk1, stronger effect = lower value 0.988 | locus YJL166W, strain qcr8, stronger effect = lower value 0.992 | locus YJL168C, strain set2, stronger effect = lower value 0.989 | locus YJL187C, strain SWE1 (second series), stronger effect = lower value 0.997 | locus YJL187C, strain SWE1, stronger effect = lower value 1.03
active: locus YJL129C, strain trk1, stronger effect = lower value 0.847

— PubChem BioAssay AID1159580 (chemical genetic matrix, 2015)
